# Bioassay records: PubChem, National Center for Advancing Translational Sciences (NCATS)
# JMJD2A Tudor inh: JMJD2A Tudor domain (human) inhibition; 390,000 compounds, 4.4% hits; AID 504339; AlphaScreen JMJD2A-Tudor / H3K4me3 peptide binding; O75164; Potency, µM (highest dose often 114 µM), without a hit: top-dose activity change, negative = inhibition, hits mostly inhibitors; further: on the % scale 0 is the no-effect control and ±100 the full control effect; nearly all actives have a fitted effect of over 50% in size
# PLK1 PBD inh: inhibitors of human PLK1 polo-box domain binding. P53350. Plk1 PBD binding of FITC phosphopeptide, fluorescence polarization. Potency, µM, inactives show max response, negative = inhibition, hits mostly inhibitors. 360,000 compounds, 2.8% hits. AID 720504; further: series mostly up to about 57 µM; on the % scale 0 is the no-effect control and ±100 the full control effect; nearly all actives have a fitted effect of over 65% in size
# HP1b chromo inh: HP1-beta chromodomain-methylated histone interaction inhibition | 390,000 compounds, 0.56% hits | Potency, µM (highest dose often 114 µM), for inactives: top-dose activity change, negative = inhibition, most hits filed as inhibitors | AlphaScreen HP1-beta / biotin-H3K9me3 peptide binding | P83916 | AID 540317; further: nearly all actives have a fitted effect of over 70% in size
#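 Compound inhibition of the preformed complex between 50 nM HP1-beta and 50 nM biotinylated H3K9me3 peptide was read by AlphaScreen. Buffer was PBS pH 7.4 with 0.01% Tween-20. Incubations ran 30 min at room temperature, with 10 ug/mL donor/acceptor beads.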
# G9a inh: G9a (human) methyltransferase inhibition; Q96KQ7; G9a H3K9 monomethylation, AlphaScreen, 2 h; Potency, µM (top dose mostly 102 µM), without a hit: at the highest dose activity, negative = inhibition, hits mostly inhibitors; 350,000 compounds, 8.8% hits; AID 504332; further: on the % scale 0 is the no-effect control and ±100 the full control effect; nearly all actives have a fitted effect of over 75% in size
#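 Readings reflect AlphaScreen signal from monomethyl-H3K9 antibody detection. HMT at 20 nM; substrate b-H3K9 500 nM; cofactor SAM 20 uM; 2 h RT reaction; compounds tested as titrations in qHTS with 15 min preincubation.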
# BAZ2B inh: inhibitors of human BAZ2B bromodomain; 360,000 compounds, 4.4% hits; Q9UIF8; AlphaScreen BAZ2B-H3K14Ac peptide displacement; Potency, µM (top dose mostly 114 µM), inactives show at the highest dose activity change, negative = inhibition, usual class: inhibitors; further: on the % scale 0 is the no-effect control and ±100 the full control effect; nearly all actives have a fitted effect of over 60% in size
#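 Complex of BAZ2B and biotin-H3K14Ac (50 nM apiece) forms over 30 min at RT, then faces library compounds up to 110 uM for another 30 min; AlphaScreen beads added, 20 min dark incubation, luminescence read.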
# 12-LOX inh: inhibitors of human 12S-lipoxygenase ALOX12; 580,000 compounds, 1.1% hits; purified 12hLO, xylenol orange hydroperoxide absorbance; Potency, µM (highest dose often 108 µM), without a hit: at the top dose activity change, negative = inhibition, most hits filed as inhibitors; AID 1671190; further: on the % scale 0 is the no-effect control and ±100 the full control effect
# Target sequence (P18054 whole entry, looked up): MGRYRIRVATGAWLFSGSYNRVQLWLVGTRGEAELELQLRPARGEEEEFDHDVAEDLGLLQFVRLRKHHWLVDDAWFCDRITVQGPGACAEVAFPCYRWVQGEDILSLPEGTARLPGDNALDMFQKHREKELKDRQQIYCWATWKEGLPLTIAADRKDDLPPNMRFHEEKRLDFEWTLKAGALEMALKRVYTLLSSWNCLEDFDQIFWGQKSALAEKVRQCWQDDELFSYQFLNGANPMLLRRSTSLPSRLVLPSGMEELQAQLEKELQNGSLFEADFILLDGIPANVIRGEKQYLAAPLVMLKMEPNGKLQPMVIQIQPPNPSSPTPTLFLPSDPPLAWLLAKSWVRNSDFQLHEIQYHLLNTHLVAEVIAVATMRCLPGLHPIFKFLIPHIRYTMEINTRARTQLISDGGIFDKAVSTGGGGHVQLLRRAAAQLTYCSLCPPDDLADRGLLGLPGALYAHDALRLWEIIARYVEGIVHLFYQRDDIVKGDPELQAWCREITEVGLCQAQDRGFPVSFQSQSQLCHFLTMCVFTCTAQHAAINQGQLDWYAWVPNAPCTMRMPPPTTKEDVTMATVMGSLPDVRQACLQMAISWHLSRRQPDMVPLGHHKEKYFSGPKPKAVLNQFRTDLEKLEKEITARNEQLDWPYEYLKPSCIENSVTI
#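 Purified human 12hLO at 150 nM in 25 mM Hepes, 0.01% Triton X-100, pH 7.0, preincubated 15 min at room temperature with compound. Reaction started with 40 uM arachidonic acid, 30 min at room temperature. Hydroperoxide measured by Fe-xylenol orange, 573/405 nm absorbance ratio.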
# The depositor's hits bear a star; u = inconclusive; x = no result shown; ! = a repeat was not active; [ ] = remark or other dose. Compounds with a hit are over-represented: about 9% of the library has one in this group of screens. The call rests on the fitted dose curve; in most records, active means well fitted curve in the direction sought with a large enough effect; inconclusive means small, poorly fitted or top-dose-only effect, or another doubt; inactive means no such curve, though single readings can be large; an effect the other way counts as inactive or inconclusive. Potency means the concentration at half of the fitted maximal effect.
SMILES,JMJD2A Tudor inh,PLK1 PBD inh,HP1b chromo inh,G9a inh,BAZ2B inh,12-LOX inh
COc1cccc(CN2CCN(C(=O)CC(C)C)CC2)c1,5.6µM*,0%,-57%,18µM*,56µM*,u
CN(C)C[C@@H]1CN(c2ccncn2)C[C@H]1NC(=O)c1ccco1,x,x,x,x,x,49%
Cc1cc(NS(=O)(=O)c2ccc(NC(=O)Cc3cccs3)cc2)no1,-15%,0%,28%,4%[12.7 µM],-2%,-8%
Nc1[nH]nc2ncc3cc4ccccc4nc3c12,-21%,-4%,26%,35µM*,u,-14%
COc1ccccc1N1CCN(C(=O)c2cc(-c3ccccc3)on2)CC1,-14%,-2%,24%,16%[59 µM],-15%,6%
O=C(C1CCC(=O)N(C2CC2)C1)N1CCN(c2ccccc2Cl)CC1 (stereo not given),8%,4%,37%,14%,-21%,-3%
Cc1cc(N/N=C/c2cccc(Br)c2)nc2ccccc12,-16%,0%,29%,74%[59 µM],7%,-19%
Cc1ccc(C2C(C#N)=C(N)Oc3c2sc2ccccc32)o1 (stereo not given),x,x,x,16µM*,u,x
Cc1c(C(=O)NN)[nH]c2ccc([N+](=O)[O-])cc12,-12%,6%,28%,5%,35µM*,103%
Cn1c(=O)c2c(nc(CN3CCN(Cc4ccccc4)CC3)n2Cc2cccc(Cl)c2)n(C)c1=O,-29%,-8%,22%,40µM*,-39%,5%
Cc1cc(NC(=O)C(Cl)c2ccccc2)no1 (stereo not given),-11%,-11%,15%,x,-1%,u
O=C(Cc1ccc(Cl)c(Cl)c1)Nc1cccc(S(=O)(=O)N2CCOCC2)c1,-15%,-4%,22%,1%,-6%,-10%
Cc1cc(/C=C/c2nc3c(ccc4ccccc43)s2)cc(C)c1O,x,x,x,x,x,6.3µM*
O=C(Nc1ccccc1)Nc1ccc2nnsc2c1,79µM*,30µM*,-19%,37%,5%,0%
CN(C)c1nc(N)c2ncc(=S)[nH]c2n1,3.2µM*,4.7µM*,20%,1.8µM*,-32%,u
Cc1ccccc1Cn1c2ccccc2c2cnn(CC(=O)NC3CCC(C)CC3)c(=O)c21 (stereo not given),-21%,x,2%,2%[59 µM],0%,-24%
Cn1c(-c2cccc([N+](=O)[O-])c2)[n+](C)c2ccccc21,0%,-2%,26%,6%,x,6%
O=C(NNC1=NCCC1)C1CC1,-35%[57.1 µM],-3%,-18%,13µM*,u,-10%
O=C(Nc1nnc(Cc2ccc([N+](=O)[O-])cc2)s1)c1ccc2c(c1)OCO2,-4%,1%,23%,-7%[12.7 µM],-13%,4%
O=C(c1nccc2ccccc12)N1CCC2(CC1)CC(Cc1nc(C3CC3)no1)CCO2 (stereo not given),x,x,x,x,x,46%
COc1ccc(N2CCN(CCCNC(=O)C(=O)c3c(C)[nH]c4ccccc34)CC2)cc1,45µM*,-18%,u,-1%[0.0925 µM],28µM*,-11%
CC(C)n1cc2cc(C(=O)N3CCN(Cc4cccc(F)c4)CC3)sc2c1,x,x,x,x,x,-21%
COCCCNCCOCCOc1ccccc1-c1ccccc1,2.5µM*,-9%,u,u,50µM*,-17%
CCN(CC)c1ccc(/C=C(/C#N)C(=O)NCc2ccccc2)o1,-12%,72%,-18%,11µM*,-32%,u
Cn1c2c(c(=O)[nH]c1=O)C(c1ccc(O)cc1)C1=C(N2)c2ccccc2C1=O (stereo not given),50µM*,u,35µM*,35µM*,2%,u
SMILES,JMJD2A Tudor inh,PLK1 PBD inh,HP1b chromo inh,G9a inh,BAZ2B inh,12-LOX inh
CCCCn1c(CCn2nc(C)c(Br)c2C)n[nH]c1=S,28µM*,-8%,6%,u,-3%,u
O=C(CCN1CCN(C(=O)c2ccccc2)CC1)c1ccc(Br)cc1,-15%,u,32%,32µM*,-5%,-29%
CCc1nnc(NC(=O)COc2ccc3c(c2)OCO3)s1,-8%,-17%,-30%,45µM*,4%,-26%
Oc1ccc(N=Nc2n[nH]c(-c3ccc(Br)cc3)n2)cc1,-13%,2%,7%,24%[59 µM],-2%,15%
COC(=O)c1ccc(C2c3c(oc4ccccc4c3=O)C(=O)N2c2nc(C)c(C(=O)OC)s2)cc1 (stereo not given),-18%,x,10%,u,-12%,u
COc1cc(/C=C/c2cccc[n+]2C)ccc1OCC(=O)Nc1cccc(Cl)c1,-6%,-6%,-10%,50µM*,u,u
CN(C)CCCN(C(=O)COc1ccc(Cl)cc1)c1nc2cc3c(cc2s1)OCCO3,u,-8%,-20%,50µM*,-35%,u
Fc1ccccc1CN1CCC(Cc2ccccc2)CC1,0.89µM*,-9%,u,x,u,u
Cc1c(CNCc2ccc(Cl)cc2)c(C(=O)O)c(C)n1Cc1ccc(F)cc1,-22%,x,25%,1%[59 µM],-12%,3%
COc1cc(C(=O)ON=C2C=C(C)C(=O)C(C)=C2)cc(OC)c1OC,-25%,u,22%,-10%[59 µM],1%,11%
CCN1C(=O)[C@H]2[C@H]3CN=C(SCc4ccc(Cl)cc4)N3[C@@](CC)(C(=O)OC)[C@H]2C1=O,-14%,-8%,33%,x,x,u
CCc1nnc(NC(=O)CCS(=O)(=O)Cc2ccccc2)s1,-18%,0%,-9%,50µM*,-17%,34%
S=C(NCCCc1cnc[nH]1)NCCCN(Cc1ccc(Cl)cc1)c1cc(-c2ccccc2)ccn1,56µM*,x,u,x,x,x
CCCC(C)C(=O)Nc1ccc(S(=O)(=O)Nc2nccs2)cc1 (stereo not given),-14%,-25%,40%,x,50µM*,-9%
COc1cc(-n2nnnc2SC)c(OC)cc1Cl,-4%,4%,30%,10%,-5%,-2%
CC(=O)C1=C(c2ccccc2)NC(=S)NC1c1cc(Cl)c(OC(C)C)c(Cl)c1 (stereo not given),-17%,-3%,u,-8%[59 µM],-33%,28µM*
Cc1cn2nnc(C(=O)N3CCC(C(=O)Nc4ccc(Cl)cc4)CC3)c2c(=O)[nH]1,x,x,x,x,x,7%
CC1=NN(c2ccccc2)C(=O)C1C(=O)c1cc([N+](=O)[O-])cc([N+](=O)[O-])c1 (stereo not given),-22%,-10%,30%,11µM*,u,u
